PubChem BioAssay (NCI)
This is part of a sample that, as a whole, favours compounds with a hit. Of some 83,000 tested, about 20% had one in any assay.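 Method: cells in 96-well plates; compound added at one concentration; 48 h incubation; percent growth measured; values under 10 scored active.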 A number with no mark means an inactive call. Activity calls are given as the source filed them.

Legend:
Assay in all cases: NCI-60 one-dose screen, 48 h (100 = growth as untreated, 0 = no growth, -100 = all killed)
Conditions in all cases: 10 µM unless noted
NCI-H23 lung = system: NCI-H23 lung
NCI-H226 lung = system: NCI-H226 lung
NCI-H322M lung = system: NCI-H322M lung
HOP-62 NSCLC = system: HOP-62 NSCLC
NCI-H460 lung = system: NCI-H460 lung
HOP-92 NSCLC = system: HOP-92 NSCLC
NCI-H522 lung = system: NCI-H522 lung
A549/ATCC NSCLC = system: A549/ATCC NSCLC
786-0 renal = system: 786-0 renal
COLO 205 colon = system: COLO 205 colon
DU-145 prostate = system: DU-145 prostate
K-562 leukemia = system: K-562 leukemia
MALME-3M melanoma = system: MALME-3M melanoma
MDA-MB-231 breast = system: MDA-MB-231 breast
RXF 393 renal = system: RXF 393 renal
SF-268 CNS = system: SF-268 CNS
SF-295 CNS = system: SF-295 CNS
SF-539 CNS = system: SF-539 CNS
UACC-257 melanoma = system: UACC-257 melanoma
M14 melanoma = system: M14 melanoma

| Compound | growth (NCI-H23 lung) | growth (NCI-H226 lung) | growth (NCI-H322M lung) | growth (HOP-62 NSCLC) | growth (NCI-H460 lung) | growth (HOP-92 NSCLC) | growth (NCI-H522 lung) | growth (A549/ATCC NSCLC) | growth (786-0 renal) | growth (COLO 205 colon) | growth (DU-145 prostate) | growth (K-562 leukemia) | growth (MALME-3M melanoma) | growth (MDA-MB-231 breast) | growth (RXF 393 renal) | growth (SF-268 CNS) | growth (SF-295 CNS) | growth (SF-539 CNS) | growth (UACC-257 melanoma) | growth (M14 melanoma) |
| --- | --- | --- | --- | --- | --- | --- | --- | --- | --- | --- | --- | --- | --- | --- | --- | --- | --- | --- | --- | --- |
| COc1cccc(NC(=O)c2sc3nc(C)c(C(O)c4ccccc4)cc3c2N)c1 (stereo not given) | 22.9% | 55% | 49.7% | 32.5% | 4.01% (active) | 58.6% | 0.582% (active) | 22.4% | 34.4% | 5.41% (active) | 13.4% | 6.52% (active) | 63.2% | 9.72% (active) | 26.9% | 38.5% | 19.2% | -5.58% (active) | 71.4% | 13.9% |
| COc1ccc(C/C(C)=C(\c2ccc(O)cc2)c2ccc(OCCCN(C)C)cc2)cc1 | 91.8% | 94.2% | 94% | 111% | 93.7% | 68.7% | 91.5% | 90.6% | 101% | 97% | 101% | 70.4% | 97.1% | 106% | 89.5% | 88.1% | 104% | 107% | 92.4% | 99.4% |
| CCNC(=S)n1nc(SC)c(C(=O)OCC)c1N | 93.3% | 91.9% | 91.8% | 86.7% | 106% | 110% | 89.9% | 107% | 98.6% | 107% | 102% | 85.5% | 106% | 92.5% | 107% | 92% | 98.1% | 93.1% | 120% | 107% |
| O=c1cc(N/N=C/c2ccc(F)cc2)c2cc(Cl)ccc2[nH]1 | 85.3% | 76.1% | 95.2% | 95% | 102% | -48.3% (active) | 72.8% | 89.3% | 89.5% | 96.2% | 102% | 2.38% (active) | 98.4% | 94.4% | 113% | 106% | 100% | 104% | 85.8% | 81.2% |
| O=C(CCCOc1ccc(Br)cc1)Nc1ncc(Cc2ccc(F)cc2)s1 | 86.5% | 88.8% | 78.5% | 75.3% | 90.4% | 58% | 75.1% | 84.8% | 86.3% | 63.3% | 79.8% | 37.1% | 73.1% | 79.5% | 69.2% | 73% | 68.9% | 68.3% | 93.4% | 51% |
| C=C(CN1CC=CCC1)[C@@H]1CC[C@]2(COC(C)=O)CC[C@]3(C)[C@H](CC[C@@H]4[C@@]5(C)CC[C@H](O)C(C)(C)[C@@H]5CC[C@]43C)[C@@H]12 | 102% | 92.5% | 114% | 107% | 96.3% | 92.7% | 95% | 95.3% | 103% | 105% | 102% | 91.7% | 113% | 112% | 109% | 106% | 105% | 96.8% | 99.4% | 97.4% |
| COc1cccc(C2C(C#N)=C(N)Oc3cc(OCCCCCC[P+](c4ccccc4)(c4ccccc4)c4ccccc4)ccc32)c1 (stereo not given) | -23.1% (active) | 7.81% (active) | 6.6% (active) | -39% (active) | -44.4% (active) | -51.7% (active) | -10.7% (active) | 10.2% | -46.3% (active) | -62.5% (active) | 1.62% (active) | -21.2% (active) | -73.3% (active) | -54.1% (active) | -63.8% (active) | -38.5% (active) | -41.4% (active) | -58.1% (active) | -21.5% (active) | -49.7% (active) |
| CCNC(=O)Nc1ncccc1OCc1ccc(F)cc1 | 87.1% | 106% | 105% | 95.3% | 105% | 108% | 86.2% | 99% | 92.8% | 115% | 97.8% | 99.6% | 106% | 115% | 125% | 94.3% | 97.8% | 102% | 102% | 109% |
| Cc1ccccc1SSc1ccccc1C | 83.4% | 95.6% | 98.2% | 96% | 37.4% | 81.2% | 60.8% | 98.8% | 105% | 91.4% | 6.96% (active) | 99.1% | 104% | 82.7% | 73.8% | 95.2% | 80.3% | 104% | 105% | 85.2% |
| CCCCCCCCCCCCCCCCCCn1cc(COc2ccc(C=O)cc2)nn1 | 90.4% | 102% | 108% | 104% | 102% | 135% | 89% | 91.2% | 94.9% | 113% | 92.4% | 85.9% | 106% | 110% | 113% | 93.7% | 98.7% | 98.5% | 109% | 92.8% |
| COc1ccc(/C=C/C(=O)c2cc3c(N)c(C(=O)Nc4ccccc4Cl)sc3nc2C)cc1 | 52.3% | 27.4% | 62.3% | 45.3% | 32.6% | 9.45% (active) | 15.4% | 33.8% | -20.4% (active) | 69.8% | 46.3% | 38.9% | 21% | 33.8% | -3.54% (active) | 53.3% | 48.5% | 36.2% | 63.8% | 12.1% |
| CC1(C)C(N)=Nc2cc(OCCCCN3Cc4ccccc4C3)c(OCC3CC3)cc21 | 80.3% | 79.6% | 79.9% | 85.6% | 75.2% | 103% | 64.2% | 79.5% | 64.8% | -62.7% (active) | 88.8% | 97.3% | 2.01% (active) | 59.2% | 65.8% | 74.7% | 84.8% | 80.8% | 1.07% (active) | -53.1% (active) |
| COc1c(F)cc(-n2c(C(=O)N3CC(F)C3)cc3cccnc32)cc1F | 94.1% | 96.2% | 95.1% | 97.8% | 106% | 82.7% | 91.2% | 113% | 103% | 118% | 106% | 95.5% | 121% | 96.5% | 107% | 94.9% | 102% | 98% | 102% | 119% |
| N=C(N)c1ccc(-c2ccc(-c3ccc(F)cc3)s2)nc1 | 81.8% | 72.1% | 66% | 80.5% | -13.2% (active) | 69.8% | 64% | 59.1% | 88.7% | -46.7% (active) | 81.5% | 0.099% (active) | 89.5% | 57.1% | 80.1% | 87.6% | 79.5% | 79.6% | 93% | 76.1% |
| Cn1c(=O)c2c(nc(Nc3cc(=O)[nH]c(=O)[nH]3)n2Cc2ccccc2)n(C)c1=O | 91.5% | 86.6% | 97.9% | 20.6% | 2.91% (active) | 80.5% | 4.24% (active) | 12.3% | 102% | -2.38% (active) | 2.17% (active) | 87.5% | 103% | 99.7% | 81.7% | 24.9% | 101% | 94.2% | 47.3% | 91.8% |
| O=C(CCCCCCCCC(=O)N/N=C\c1ccccc1O)N/N=C\c1ccccc1O | 39.9% | -5.86% (active) | 19.5% | 0.588% (active) | -11.3% (active) | 41.9% | 34.3% | 17.1% | 3.41% (active) | 43.1% | 26.7% | 16.4% | 15.1% | 38.1% | 31.1% | 14.6% | 36% | 16.7% | 20.2% | -9% (active) |
